Test results reported in PubChem BioAssay (NCI).
This is part of a sample that, as a whole, favours compounds with a hit. Of some 83,000 tested, about 20% had one in any assay.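 For each line, cells grew in 96-well plates with the test compound present at a single concentration for 48 hours.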 A number with no mark means an inactive call. Activity calls are given as the source filed them.

test system: CCRF-CEM leukemia; experiment: NCI-60 one-dose screen, 48 h (100 = growth as untreated, 0 = no growth, -100 = all killed); settings: 10 µM unless noted
Procedure: Growth inhibition of the CCRF-CEM human tumor cell line is measured as a screen for anti-cancer activity. Cells are grown in 96 well plates and exposed to the test compound for 48 hours. Compounds are tested at a single concentration, which is 10^-5 M for most compounds. The reported endpoint is percent growth (GI% or GIPRCNT), where numbers from 0 - 100% represent growth inhibition, and numbers from -100% - 0 represent cell death. For example, a value of 40 represents 60% growth inhibition. A value of 0 means no net growth occurred over the course of the experiment. A value of -40 indicates 40% of cells at the beginning of the experiment died by the end of the experiment. A value of -100 means all cells are dead at the end of the experiment.
NCI-60 Human Tumor Cell Lines Screen was performed using the standard one-dose NCI protocol, which is described in more detail at https://dtp.cancer.gov/discovery_development/nci-60/default.htm.
Compounds with GIPRCNT values below 10 were considered active. Activity score was based on GIPRCNT using the following formula: […]
Score is 0 for GIPRCNT values of 100 or above, 50 for GIPRCNT values of 0, and 100 for GIPRCNT values of -100.

First: CS(=O)(=O)Nc1cc(-c2ccc3ncnc(Nc4c(Cl)ccc5c4OCO5)c3c2)cnc1Cl
Second: C#Cc1cccc(Nc2ncnc3ccc(-c4cnc(N)nc4)cc23)c1
The growth of the first is lower: 11.9% for the first, 35.7% for the second.

First: CC[C@]12C=CCN3CC[C@@]4(c5cc(NC(=O)CCC(=O)OCc6cn(Cc7ccc(F)cc7)nn6)c(OC)cc5N(C)[C@H]4[C@@](O)(C(=O)OC)[C@@H]1OC(C)=O)[C@@H]32
Second: CCOC(=O)c1cc(C(=O)c2cc(OC)c(OC)c(OC)c2)n2ccc(-c3ccncc3)cc12
The growth of the first is higher: 102% for the first, 90% for the second.

First: O=C(NNc1nccc(Nc2ccc(S(=O)(=O)Nc3ccncc3)cc2)n1)c1ccccc1
Second: CCOC(=O)c1nc(Nc2ccc(NC(=O)Nc3ccc(F)cc3)cc2)c2ccccc2n1
The growth of the first is higher: 111% for the first, 109% for the second.

First: COCCn1cc(-c2nc(-c3cc4cccnc4n3CCOC)cs2)c2cc(OC)ccc21
Second: c1cnc2[nH]cc(-c3csc(-c4cn(CCCN5CCOCC5)c5ccccc45)n3)c2c1
The growth of the first is higher: 35.2% for the first, 17.4% for the second.

Going from `N#Cc1c(-c2ccc(Cl)cc2)nc(NN=Cc2cccc(O)c2)nc1N1CCOCC1` to `O=C(NCCCN1CCOCC1)c1cccc(N2C(=O)/C(=C/c3ccc(F)cc3)SC2=S)c1`, the growth rises from 36.2% to 108%.

Compared with `COc1cc2c(c(OC)c1OC)-c1ccc(OC)c(=O)cc1[C@@H](NC(=O)CCl)CC2`, `COc1ccc(-c2cn(-c3cc(OC)c(OC)c(OC)c3)c(=O)n2C(C)=O)cc1` is higher in growth: 15.3% for the first, 91.7% for the second.

First: C/C(=N/O)c1ccc(F)cc1
Second: COc1ccc2cc(C(=O)c3coc4ccc(O)cc34)ccc2c1
The growth of the first is higher: 87.2% for the first, 56.4% for the second.

Compared with `COc1ccc(-c2csc(N(C(=O)N3CCN(c4cc5c(cc4F)c(=O)c(C(=O)O)cn5C4CC4)CC3)c3ccccc3)n2)cc1`, `O=C1c2cccc3cccc(c23)C(=O)N1N1C(=O)c2cccc3c(N4CCOCC4)ccc(c23)C1=O` is higher in growth: 24.9% for the first, 122% for the second.

Compared with `Nc1c(C(=O)Nc2ccccc2Cl)sc2nc3c(cc12)C(O)CCC3` (stereo not given), `CCOC(=O)c1cn2ncnc(Oc3ccc(NC(=O)NC4CCCCC4)c(Cl)c3)c2c1C` is higher in growth: 17.7% for the first, 69.8% for the second.

Compared with `Clc1ccc(Sc2cnc(-c3ccccc3)o2)cc1`, `O=C1Nc2ccccc2[C@]12CC(c1ccccc1)=NN2` is lower in growth: 99.2% for the first, 37.2% for the second.

Compared with `COC(C(=O)[C@@H](O)[C@@H](C)O)[C@@H]1Cc2cc3cc(O[C@H]4C[C@@H](O[C@H]5C[C@@H](O)[C@H](O)C(C)O5)[C@H](O)C(C)O4)cc(O)c3c(O)c2C(=O)[C@H]1O[C@H]1C[C@@H](O[C@H]2C[C@@H](O[C@H]3C[C@@H](OC)[C@H](O)C(C)O3)[C@@H](O)C(C)O2)[C@H](O)C(C)O1` (stereo not given in full), `C=C(C)[C@@H]1CC[C@]2(C(=O)O)CC[C@]3(C)[C@H](CC[C@@H]4[C@@]5(C)C[C@@H](Cc6cn(CCO[C@@H]7O[C@H](COC(C)=O)[C@H](OC(C)=O)[C@H](OC(C)=O)[C@H]7OC(C)=O)nn6)[C@H](O)C(C)(C)[C@@H]5CC[C@]43C)[C@@H]12` is higher in growth: 68.9% for the first, 69.2% for the second.

Compared with `CC/C(=C(/c1ccc(Cl)cc1)c1ccc(OCCN2CCCC2)cc1)c1ccc(OC)cc1`, `CCCCCCCCn1ccc2cc(NC(=O)Cn3cc(CN4CCCCC4)nn3)ccc21` is lower in growth: 40.6% for the first, 15.7% for the second.

Going from `O=S(=O)(NCCCNc1nccc(-c2c(-c3ccc(F)c(O)c3)nc3occn23)n1)c1ccccc1` to `O=C(CCCCC1CCSS1)Nc1ncnc2n[nH]c(-c3ccc(Oc4ccccc4)cc3)c12` (stereo not given), the growth falls from 79.1% to 13.7%.

First: CSc1nnc(-c2cnn3c2NC(c2ccccc2)C3)n1-c1ccc(C(F)(F)F)cc1 (stereo not given)
Second: Nc1ncnc2c1N=C(c1ccc3c(c1)OCO3)CC(c1ccc([N+](=O)[O-])cc1)N2 (stereo not given)
The growth of the first is higher: 48% for the first, 39.3% for the second.

Compared with `COc1ccc(OC)c(C(=O)/C=C/c2cc3c(c(OC)c2OC)OCO3)c1`, `CCO/C=N/C1=C(C#N)C(c2ccc(OC)cc2)c2sc3c(F)cccc3c2O1` (stereo not given) is lower in growth: 40.1% for the first, 12.2% for the second.

With `CCCCCCNC(=O)Oc1ccc(/C(=C(/C)Cc2ccc(OC)cc2)c2ccc(OCCCN(C)C)cc2)cc1` the growth was -2.26% (active).
In the case of `CN1CCN(c2ccc(NC(=O)c3nc4ccc5[nH]ncc5c4c4c3CCCC4)cc2C(F)(F)F)CC1`, the growth is reported as 5.81% (active).
For `COc1ccc(NC(=O)c2sc3nc(C)c(C(=O)/C=C/c4cccc(OC)c4)cc3c2N)cc1`, the growth was 7.32% (active).
`O=C(N/N=C/c1ccc(F)cc1)c1ccc(C(F)(F)F)nc1Nc1cccc(C(F)(F)F)c1` was tested, and the growth was 0.801% (active).
With `O=C1/C(=C/c2ccccc2Br)COc2ccc(O)c(O)c21` the growth was 1.62% (active).
`NC(=O)c1c(NC(=O)c2ccccc2)sc2c1CCC(=O)C2` was tested, and the growth was 5.12% (active).
With `Oc1c(Cl)cc(Cl)c2ccc(Cn3cc(-c4ccc(C(F)(F)F)cc4)nn3)nc12` the growth was 6.1% (active).
`Cc1ccc(-c2nn(-c3ccccc3)cc2C=C2C(=O)ON=C2C(C)C)cc1` was tested, and the growth was 1.71% (active).
`N=C(N)c1ccc(-c2ccc(-c3ccc(F)cc3)o2)o1` was tested, and the growth was 2.36% (active).
With `C#CCOc1ccc2ncnc(Nc3ccc(NC(=O)CCl)cc3)c2c1` the growth was -23.7% (active).
